Source: PubChem BioAssay (NCI)
The panel holds about 83,000 compounds, 20% with a hit somewhere; the sample as a whole holds those more often.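 48-hour exposure, single concentration, 96-well plates; percent growth endpoint where 0 means no net growth. Active: below 10.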 Values without a mark were called inactive. Active and inactive are the calls of the source.

Columns and labels:
Assay in all cases: NCI-60 one-dose screen, 48 h (100 = growth as untreated, 0 = no growth, -100 = all killed)
Conditions in all cases: 10 µM
[1] = system: NCI-H23 lung
[2] = system: NCI-H226 lung
[3] = system: NCI-H322M lung
[4] = system: HOP-62 NSCLC
[5] = system: NCI-H460 lung
[6] = system: NCI-H522 lung
[7] = system: A549/ATCC NSCLC
[8] = system: 786-0 renal
[9] = system: COLO 205 colon

| SMILES | growth [1] | growth [2] | growth [3] | growth [4] | growth [5] | growth [6] | growth [7] | growth [8] | growth [9] |
| --- | --- | --- | --- | --- | --- | --- | --- | --- | --- |
| CCCC[P+](c1ccccc1)(c1ccccc1)c1ccccc1 | 44.4% | 67% | 95.1% | 80.2% | 53.4% | 39.6% | 53.7% | 98.9% | 32.2% |
| COc1cc2c3c(n(C)c(=O)c2cc1OC)-c1cc2c(cc1C3=O)OCO2 | 71.9% | 66.9% | 89.9% | 45.1% | 29.3% | 1.48% (active) | 81.8% | 77.1% | 72.5% |
| Oc1ccc(O)cc1 | 96.3% | 110% | 106% | 106% | 113% | -40.8% (active) | 102% | 114% | 112% |
| Cc1cc(/C=C/c2ccc3cc(N(C)C)ccc3[n+]2C)c(C)n1-c1ccccc1 | -6.43% (active) | -75.1% (active) | 2.15% (active) | -81.5% (active) | -64.8% (active) | -31.7% (active) | -44.9% (active) | -15.9% (active) | -79.5% (active) |
| COc1ccc(C)cc1OC | 96.4% | 98.8% | 88.8% | 102% | 107% | 104% | 96.9% | 105% | 113% |
| CCCCC1C(=O)N(c2ccccc2)N(c2ccccc2)C1=O | 109% | 95.8% | 99.9% | 99.3% | 114% | 102% | 106% | 98.5% | 106% |
| c1ccc(CN2COc3c(ccc4c3OCN(Cc3ccccc3)C4)C2)cc1 | 29.9% | -9.91% (active) | 32.9% | 26.2% | 9.51% (active) | 30.7% | 6.93% (active) | -26% (active) | 12.7% |
| NC(C(=O)O)C(O)c1ccco1 (centres undefined) | 108% | 96.6% | 107% | 104% | 108% | 137% | 102% | 98.3% | 102% |
| CCCCC(=O)c1ccc(OC)cc1 | 99.7% | 99.7% | 111% | 112% | 104% | 91.2% | 97.4% | 96.2% | 118% |
| COC1=CC(=O)c2nc(Cl)ccc2C1=O | -15.2% (active) | 26.6% | 106% | 89.4% | 115% | -51.2% (active) | 98.3% | 72.4% | 102% |
| CC(C)OC(=O)c1cc(NC(=S)OC(C)C)ccc1Cl | 79.7% | 86.6% | 85.8% | 91.5% | 108% | 77.4% | 70.6% | 82.2% | 102% |
| COC(=O)/C=C\C(=O)OC | 106% | 114% | 125% | 113% | 111% | 89.2% | 100% | 103% | 118% |
| Cc1ccc(Cl)cc1NC(=O)N(C)CCO | 110% | 115% | 116% | 109% | 108% | -7.39% (active) | 59.5% | 109% | 144% |
| O=c1cc(-c2ccccc2)nc2cc(-c3ccco3)[nH]n12 | 96.5% | 102% | 95.6% | 88.3% | 104% | 71.8% | 56.7% | 111% | 95.6% |
| CCOC(=O)Nc1cc2c(c(N)n1)N=C(c1ccccc1)CO2 | 34.8% | 39.6% | 15.3% | 50% | 8.86% (active) | -13.9% (active) | 23.3% | 39.1% | 6.19% (active) |
| CCc1ccc(/C(C#N)=C/C=C/c2ccccc2)cc1 | 33.4% | 67.3% | 32.7% | 34.4% | 13.7% | -39.4% (active) | 28.7% | 63.2% | -15% (active) |
